Conditions in all cases: mRNA level, 48 h; actives raise or lower the signal
Read-out in experiment [1]: ATP-citrate lyase (ACLY), ACLY (gene 47)
Kind of experiment: LTEA_HepaRG_ACLY: Life Technologies and Expression Analysis (LTEA) Assay for ATP-citrate lyase (ACLY) using HepaRG (AID 2283466). The gist of the method: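 qRT-PCR readout of ACLY transcript after 48 h chemical treatment of HepaRG cells; expression normalized to three housekeeping genes. Eight-point half-log series, highest 100 uM, 0.5% DMSO vehicle. Gain or loss fitted against DMSO baseline.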

Read-out in experiment [2]: Peroxisomal acyl-coenzyme A oxidase 1 (ACOX1) gene, ACOX1 (gene 51)
Kind of experiment: LTEA_HepaRG_ACOX1: Life Technologies and Expression Analysis (LTEA) Assay for Peroxisomal acyl-coenzyme A oxidase 1 (ACOX1) gene using HepaRG (AID 2283467). The gist of the method: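 HepaRG, 48 h chemical exposure, 8-pt half-log series from 100 uM top, 0.5% DMSO vehicle, duplicates. Readout: ACOX1 mRNA by Fluidigm qRT-PCR, housekeeping-normalized; bidirectional fit vs DMSO baseline.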

Read-out in experiment [3]: Alkaline Phosphatase, Placental (ALPP) gene, ALPP (gene 250)
Kind of experiment: LTEA_HepaRG_ALPP: Life Technologies and Expression Analysis (LTEA) Assay for Alkaline Phosphatase, Placental (ALPP) gene using HepaRG (AID 2283468).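 On AC50: differentiated human HepaRG liver cells in serum-free induction medium; ALPP transcript by TaqMan qRT-PCR normalized to ACTB GAPDH and POLR2A.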 The gist of the method:
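Using human liver HepaRG cells, chemicals are tested in duplicate over 48 h at half-log concentrations topping at 100 uM; phenobarbital 1 mM serves as induction control. ALPP mRNA change by qRT-PCR, bidirectional fit against vehicle.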

Read-out in experiment [4]: Bcl-2 (BAD) gene, BAD (gene 572)
Kind of experiment: LTEA_HepaRG_BAD: Life Technologies and Expression Analysis (LTEA) Assay for Bcl-2 (BAD) gene using HepaRG (AID 2283469). Put shortly: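 HepaRG, 48 h exposure, 8-pt half-log curve from 100 uM in 0.5% DMSO, duplicates. Readout: TaqMan qRT-PCR for BAD mRNA, housekeeping-normalised (ACTB/GAPDH/POLR2A); gain or loss fitted against DMSO baseline.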

Read-out in experiment [5]: Bcl-2 (BAX) gene, BAX (gene 581)
Kind of experiment: LTEA_HepaRG_BAX: Life Technologies and Expression Analysis (LTEA) Assay for Bcl-2 (BAX) gene using HepaRG (AID 2283470). The gist of the method:
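qRT-PCR read-out of BAX mRNA, normalized to three housekeeping genes, after 48 h chemical exposure of human HepaRG cells in serum-free induction medium; eight-point half-log series, top 100 uM, 0.5% DMSO vehicle; bidirectional fit versus DMSO.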

Read-out in experiment [6]: Alpha-fetoprotein (AFP) gene, AFP (gene 174)
Nature of the experiment: LTEA_HepaRG_AFP: Life Technologies and Expression Analysis (LTEA) Assay for Alpha-fetoprotein (AFP) gene using HepaRG (AID 2283472).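 On AC50: AFP transcript by TaqMan qRT-PCR normalized to ACTB GAPDH and POLR2A.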 Put shortly:
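qRT-PCR (Fluidigm TaqMan) readout of AFP transcript, normalized to three housekeeping genes, fitted bidirectionally against 0.5% DMSO baseline. HepaRG cells received chemicals for 48 h in serum-free induction medium, top concentration 100 uM, half-log steps.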

Read-out in another experiment: BCL2L11 (gene 10018)
Nature of the experiment: LTEA_HepaRG_BCL2L11: Life Technologies and Expression Analysis (LTEA) Assay for Bcl-2 (BCL2L11) gene using HepaRG (AID 2283473). Put shortly: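 Human hepatic HepaRG cultures are treated 48 h with test chemicals (maximum 100 uM, 0.5% DMSO vehicle). Expression of BCL2L11 is measured by qRT-PCR against ACTB, GAPDH and POLR2A, with activity in either direction scored relative to vehicle.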

Read-out in experiment [7]: Apolipoprotein A-V (APOA5) gene, APOA5 (gene 116519)
Kind of experiment: LTEA_HepaRG_APOA5: Life Technologies and Expression Analysis (LTEA) Assay for Apolipoprotein A-V (APOA5) gene using HepaRG (AID 2283474). The gist of the method:
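Concentration-response of APOA5 expression in HepaRG: eight half-log doses to 100 uM, 48 h, qRT-PCR normalized to ACTB/GAPDH/POLR2A, bidirectional fitting with 0.5% DMSO as baseline.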

Read-out in experiment [8]: Apoptosis regulator Bcl-2 (Homo sapiens) (UniProt P10415)
Kind of experiment: LTEA_HepaRG_BCL2: Life Technologies and Expression Analysis (LTEA) Assay for Bcl-2 gene using HepaRG (AID 2283475). Put shortly: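 qRT-PCR read-out (Fluidigm TaqMan) of BCL2 transcript, normalised to three housekeeping genes, after 48 h chemical exposure of HepaRG cells; 8-point half-log series, top 100 uM, 0.5% DMSO vehicle. Gain or loss of signal fitted relative to DMSO baseline.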

Read-out in experiment [9]: adenosine kinase (ADK) gene, ADK (gene 132)
Nature of the experiment: LTEA_HepaRG_ADK: Life Technologies and Expression Analysis (LTEA) Assay for adenosine kinase (ADK) gene using HepaRG (AID 2283471). The gist of the method:
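Read-out is ADK transcript level measured by qRT-PCR and normalised to three housekeeping genes. Cells are human HepaRG, dosed for 48 h at up to 100 uM in 0.5% DMSO. Gain or loss of signal is fitted against DMSO controls.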

Activity calls are given as the source filed them. How the source made its calls: active means hit-call score of the fitted dose curve at least 0.9, where 1 is the maximum; inactive means score below 0.9.

Sequence of Apoptosis regulator Bcl-2 (Homo sapiens) (P10415 whole entry, looked up): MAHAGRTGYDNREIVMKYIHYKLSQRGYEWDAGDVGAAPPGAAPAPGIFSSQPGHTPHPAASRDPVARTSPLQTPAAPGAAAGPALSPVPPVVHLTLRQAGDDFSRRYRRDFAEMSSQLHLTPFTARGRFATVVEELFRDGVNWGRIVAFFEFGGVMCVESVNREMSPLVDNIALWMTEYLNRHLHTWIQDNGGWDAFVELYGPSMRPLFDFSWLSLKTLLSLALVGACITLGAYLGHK

Turning to `CC[C@H]1OC(=O)[C@H](C)[C@@H](O[C@H]2C[C@@](C)(OC)[C@@H](O)[C@H](C)O2)[C@H](C)[C@@H](O[C@@H]2O[C@H](C)C[C@H](N(C)C)[C@H]2O)[C@](C)(O)C[C@@H](C)C(=O)[C@H](C)[C@@H](O)[C@]1(C)O`, the call in experiment [1], in experiment [2], in experiment [3], in experiment [4], in experiment [5] and in [6] was inactive. The compound was classed as inactive (with BCL2L11 (gene 10018); in experiment [7]; in [8]).
On to `CC1(C)C(=O)N(Br)C(=O)N1Br`, for which the call in experiment [1], in experiment [2], in experiment [3], in experiment [4], in [9] and in experiment [6] was inactive. Besides, the result (with BCL2L11 (gene 10018); in experiment [7]; in experiment [8]) was inactive.
By AC50 is commonly meant the concentration at which the activity in the assay is half-maximal. For `CN(C)c1ccc(Cc2ccc(N(C)C)cc2)cc1`, the outcome (in experiment [1]; in [2]; in [4]; in experiment [9]; in the experiment with BCL2L11 (gene 10018); in experiment [8]) was inactive. For the same compound, the AC50 in experiment [3] was 61.6 µM (active); in [6], 50 µM (active); in [7] it was 76.1 µM (active).
Take `CCCCC(CC)COC(=O)CCCCCCCCC(=O)OCC(CC)CCCC` (stereo not drawn): the call in [1], in experiment [2], in experiment [3], in experiment [4], in [9] and in experiment [6] was inactive. In addition, the compound was called inactive (in the experiment with BCL2L11 (gene 10018); in experiment [7]; in experiment [8]).
Turning to `CCOCCOCCOCCO`, the result in experiment [1], in experiment [2], in experiment [3], in experiment [4], in [9] and in [6] was inactive. Further, the call (with BCL2L11 (gene 10018); in experiment [7]; in [8]) was inactive.
For `CC[C@H]1CC[C@H](NCc2cc3c(cc2OC)[C@H]2C[C@H]2C(=O)N3C)[C@H](c2ccccc2)N1`, the compound was classed as inactive in experiment [1], in experiment [2], in experiment [4], in experiment [9], in experiment [7] and in [8]. Moreover, the figures for the AC50 (in experiment [3]; in [6]; in the experiment with BCL2L11 (gene 10018)) were 75.7 µM (active), 50 µM (active) and 31.7 µM (active), respectively.
`CC(C)c1cccc(C(C)C)c1N1C(=O)c2ccc(O)cc2C1=O`: the AC50 in experiment [1] is 74.8 µM (active); in experiment [3], 91.6 µM (active); in [6], 79.9 µM (active); in [8], 86.2 µM (active). Moreover, the compound was called inactive (in [2]; in experiment [4]; in [9]; in the experiment with BCL2L11 (gene 10018); in experiment [7]).
Regarding `O=C(OC[C@H]1O[C@@H](OC(=O)c2cc(O)c(O)c(OC(=O)c3cc(O)c(O)c(O)c3)c2)[C@H](OC(=O)c2cc(O)c(O)c(OC(=O)c3cc(O)c(O)c(O)c3)c2)[C@@H](OC(=O)c2cc(O)c(O)c(OC(=O)c3cc(O)c(O)c(O)c3)c2)[C@@H]1OC(=O)c1cc(O)c(O)c(OC(=O)c2cc(O)c(O)c(O)c2)c1)c1cc(O)c(O)c(OC(=O)c2cc(O)c(O)c(O)c2)c1`, the call in [1], in [2], in [4] and in experiment [9] was inactive. Further, the concentration at half-maximal activity (AC50) in experiment [3] was 3.31 µM (active); in [6] it was 8.86 µM (active); with BCL2L11 (gene 10018), 15.2 µM (active); in [7] it was 6.96 µM (active); in experiment [8] it was 28.4 µM (active).
As to `O=c1n(CC2CO2)c(=O)n(CC2CO2)c(=O)n1CC1CO1` (stereo not drawn), the compound was classed as inactive in [1], in [2], in [3], in experiment [4], in [9] and in experiment [6]. For the same compound, the compound was classed as inactive (in the experiment with BCL2L11 (gene 10018); in experiment [7]; in experiment [8]).
`CC(O)CN(CCN(CC(C)O)CC(C)O)CC(C)O` (stereo not drawn): the outcome (in experiment [1]; in [2]; in experiment [3]; in experiment [9]; in [6]; with BCL2L11 (gene 10018)) was inactive. In addition, the outcome in experiment [7] was inactive. The AC50 in experiment [4] was 12.2 µM (active); in [8], 12.7 µM (active).
`CNS(=O)(=O)c1cc(C(=O)N2CCC(CCN3C4CCC3CC(n3c(C)nc5ccccc53)C4)(c3cccc(F)c3)CC2)c(Cl)cc1F` (stereo not drawn): the AC50 in experiment [1] is 30.9 µM (active); in experiment [2], 13.3 µM (active); in experiment [3], 14.5 µM (active); in [6], 24.6 µM (active); in [7] it was 30.5 µM (active); in experiment [8] it was 27.4 µM (active). Also, the result (in experiment [4]; in [9]; with BCL2L11 (gene 10018)) was inactive.
On to `Cn1c(=O)c2c(ncn2C)n(C)c1=O`, for which the compound was classed as inactive in [1], in experiment [2], in experiment [3], in experiment [4], in experiment [9] and in experiment [6]. The compound was classed as inactive (with BCL2L11 (gene 10018); in experiment [7]; in experiment [8]).

The record behind these values is PubChem BioAssay (EPA / NIEHS).
